PubChem BioAssay (NCI)
This is part of a sample that, as a whole, favours compounds with a hit. Of some 79,000 tested, about 15% had one in any assay. The source made the active and inactive calls. Rule as the data show it: active = growth inhibition above about 70%; inactive = the rest.

How the values were obtained:
[1] = NCI Yeast Anticancer Drug Screen. Data for the rad50 strain (AID 155);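 also: 0% = growth of vehicle-only cultures of the same strain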; settings: S. cerevisiae rad50 strain growth inhibition; at 50.0 µM; active compounds read high
How it was run: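 Cells are treated with compound, grown, and their growth is then scored against vehicle-only cultures of the same repair-deficient yeast strain.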

[2] = NCI Yeast Anticancer Drug Screen. Data for the mec2-1 strain (AID 157); settings: S. cerevisiae mec2-1 strain, at 50.0 µM, active compounds read high
How it was run: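 mec2-1 yeast strain, carrying an alteration in DNA damage repair or cell cycle control, was exposed to compounds; growth inhibition was measured relative to vehicle-treated controls.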

[3] = NCI Yeast Anticancer Drug Screen. Data for the sgs1 mgt1 strain (AID 161);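 also: 0% = growth of cultures given vehicle only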; settings: S. cerevisiae sgs1 mgt1 strain, at 50.0 µM, active compounds read high
How it was run: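 Yeast cells carrying a defined DNA-repair defect were exposed to test compounds. Growth inhibition was measured relative to vehicle-treated controls.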

[4] = NCI Yeast Anticancer Drug Screen. Data for the cln2 rad14 strain (AID 165);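 also: 0% = growth equal to vehicle treated cultures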; settings: S. cerevisiae cln2 rad14 strain, at 50.0 µM, active compounds read high
How it was run: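 Yeast carrying cln2 and rad14 alterations (cell cycle control and DNA damage repair) were exposed to compounds. Growth inhibition was measured against vehicle-treated controls.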

[5] = NCI Yeast Anticancer Drug Screen. Data for the bub3 strain (AID 167); settings: S. cerevisiae bub3 mutant strain, at 50.0 µM, active compounds read high
How it was run: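 Part of a panel of yeast mutants defective in DNA damage repair or cell cycle regulation. Each strain is grown with compound, and inhibition is calculated relative to solvent-treated cultures.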

[6] = NCI Yeast Anticancer Drug Screen. Data for the mlh1 rad18 strain (AID 175); settings: S. cerevisiae mlh1 rad18 strain growth inhibition; at 50.0 µM; active compounds read high
How it was run: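 Growth inhibition of the yeast strain was measured after compound exposure and expressed relative to vehicle-treated controls. The strain carries defined defects in DNA damage repair.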

Measured: growth inhibition

C/C(=N/NC(N)=O)C1C2CC3C(C2Cl)C31 (configuration not stated)
inactive: [1] 21.4% | [2] -15.3% | [3] -15.1% | [4] -30.6% | [5] 4.7% | [6] -2.4%

CCOCCOCCOC12C(=O)C(Cl)=C(Cl)C(=O)C13C1CC2C(Cl)C13 (configuration not stated)
active: [1] 99.4% | [2] 99.5% | [3] 98.9% | [4] 98% | [5] 98.7% | [6] 98.2%

O=C1O/C(=C2/OC(=O)c3ccccc32)c2ccccc21
inactive: [1] -8.05% | [2] -7.95% | [3] -3.75% | [4] -44% | [5] 14.5% | [6] -0.65%

O=c1c2cccnc2[nH]c2ccc3[nH]ncc3c12
inactive: [1] -17.2% | [2] -25.9% | [3] -13.4% | [4] 26.4% | [5] -30.9% | [6] 15.6%

COC(=O)CCC(=O)c1ccc2c(c1)CC1(C2)Cc2ccc3c(c2C1)CCCC3=O (configuration not stated)
inactive: [1] -10.9% | [2] -27.1% | [3] -14.1% | [4] 5.9% | [5] -13.6% | [6] -4.25%

COC(=O)CCC(=O)CN1C(=O)c2ccccc2C1=O
inactive: [1] 14.8% | [2] 9.1% | [3] 4% | [4] 11.5% | [5] 14.1% | [6] 1.5%

Cn1c(C(N)=O)cc(=O)n1-c1ccc([N+](=O)[O-])cc1
inactive: [1] 6.35% | [2] 18.7% | [3] 4.45% | [4] 3.8% | [5] -6% | [6] 0.35%

COc1cc(CNC(=O)NCCCl)cc(OC)c1OC
inactive: [1] -5.55% | [2] 1.2% | [3] -3.2% | [4] -3.45% | [5] -1% | [6] 2.7%

CCOc1ccccc1NC(=O)Nc1cccc(C(F)(F)F)c1
inactive: [1] 68.8% | [2] 60.5%
active: [3] 76% | [4] 72.3% | [5] 76% | [6] 88.9%

CNCCNc1ncc([N+](=O)[O-])s1
inactive: [1] -3.25% | [2] -9.1% | [3] -37.6% | [4] -25.1% | [5] -43% | [6] -32.5%

[N-]=[N+]=Nc1ccnc2c(C(F)(F)F)cccc12
inactive: [1] -19.9% | [2] -18.1% | [3] -8% | [4] -60.2% | [5] -14.3% | [6] -2.45%

COc1cc(C(=O)CC(=O)Cc2ccc3ccccc3n2)cc(OC)c1OC
inactive: [1] 2.75% | [2] 1.3% | [3] 0.9% | [4] -15.7% | [5] 2.05% | [6] 38.2%

COC(=O)NC1C(=O)CCC(=O)C1C(N)=O (configuration not stated)
inactive: [1] -23.4% | [2] -7.65% | [3] -17.4% | [4] -17.5% | [5] -0.3% | [6] -12.4%

Nc1cc(NC(=O)CO)cc(C(=O)O)c1
inactive: [1] 14.2% | [2] -1.15% | [3] -1% | [4] -0.4% | [5] 4.05% | [6] 7.1%

C=CCSc1ncnc2nc[nH]c12
inactive: [1] 7.9% | [2] -1.3% | [3] 1.55% | [4] -3.15% | [5] -0.45% | [6] 9.1%

C[S+]1CC2C3CC(C#N)C(C3)C2C1 (configuration not stated)
inactive: [1] 2.4% | [2] 11.2% | [3] 2.95% | [4] -28.1% | [5] -1.85% | [6] 16.9%

CN(C)CCNC(=O)c1cccc2c(Nc3ccc(S(N)(=O)=O)cc3)c3ccccc3nc12
inactive: [1] -43.7% | [2] 4% | [3] -43.1% | [4] 17.9% | [5] -23.6% | [6] 11.1%

COC(=O)CCOc1ccccc1
inactive: [1] 15.1% | [2] 5.1% | [3] 0.25% | [4] 11.9% | [5] -8.8% | [6] -18.8%

C/C=C/C(=O)OCCCCCCCCCCCCCCCCCC
inactive: [1] 13.7% | [2] -23.8% | [3] 11.7% | [4] 8% | [5] 15.5% | [6] 21%

COc1cc(NCCCCCCCNC(C)C)c2nccc(C)c2c1
inactive: [1] 26.7% | [2] 13.7% | [3] -6.25% | [4] 7.35% | [5] -2.7% | [6] -33.1%

COC(=O)C(S)(NC(C)=O)C(C)C (configuration not stated)
inactive: [1] 0.2% | [2] -10.5% | [3] -1.25% | [4] -30.4% | [5] -18.8% | [6] 16.1%

CCCCCCCCCCOc1ccc(C=NC/C=C/c2ccc(CC)cc2)cc1
inactive: [1] -19.4% | [2] -13.8% | [3] -13.7% | [4] -50.8% | [5] -1.2% | [6] -23.4%

CC(=O)NNc1ncc(C(=O)/C=C/c2ccccc2C)s1
inactive: [1] 31.1% | [2] 16.1% | [3] 12.5% | [4] 29.1% | [5] 22.3% | [6] 36.6%

CC(C(=O)C(=O)Nc1ccc(Cl)cc1)C(=O)c1ccc(Cl)cc1 (configuration not stated)
inactive: [1] 1.25% | [2] -7.15% | [3] -2.85% | [4] -14.9% | [5] 5.15% | [6] -17.3%

CC(C)(C)OC(=O)N1CCc2c(n(C/C=C/c3ccccc3)[nH]c2=O)C1
inactive: [1] -30.2% | [2] -14.3% | [3] -4.85% | [4] -0.3% | [5] 1.55% | [6] -19.4%

CSC(=S)Nc1cc(C)cc(C)n1
inactive: [1] 29.8% | [2] 17.7% | [3] 62.1% | [4] 38% | [5] 42.8% | [6] 60.8%

Cc1ccc(S(=O)(=O)Nn2c(-c3ccccc3)c(C#N)c(-c3ccc([N+](=O)[O-])cc3)c(C#N)c2=O)cc1
inactive: [1] -0.65% | [2] 16.2% | [3] 8.6% | [4] 11.6% | [5] 20.1% | [6] 37%

N#CCC1(O)c2ccccc2-c2ccccc21
inactive: [1] -11.9% | [2] 7.45% | [3] 8% | [4] -6.25% | [5] 1.4% | [6] 9.9%

c1ccc2c3c(ccc2c1)Oc1ccc2ccccc2c1C3
inactive: [1] -8.55% | [2] -1.45% | [3] -7.2% | [4] -47.4% | [5] -7.35% | [6] 1%

CCOC(CCCl)c1ccccc1 (configuration not stated)
inactive: [1] 2.45% | [2] -12.4% | [3] -39.5% | [4] 7.85% | [5] 11.1% | [6] -10.3%

Cc1cccc(-n2c(C)nc3[nH]cc(C)c3c2=N)c1
inactive: [1] 0.15% | [2] 0.65% | [3] 2.05% | [4] -21.9% | [5] 0.55% | [6] 11.1%

O=C(/C=C/c1ccccc1)NN1CCOCC1
inactive: [1] 13.5% | [2] 3.25% | [3] 24.1% | [4] -34.5% | [5] 6.55% | [6] -2.95%

CCOc1ccccc1NC(=O)C(Br)C(Br)c1ccccc1 (configuration not stated)
inactive: [1] -1.1% | [2] 0.65% | [3] 30.9% | [4] -20.9% | [5] 20.1% | [6] 42.3%

C=C(CC)C(=O)c1ccc(OCC(=O)O)c(Cl)c1Cl
inactive: [1] 14.7% | [2] -15.9% | [3] 16.6% | [4] 16.1% | [5] 19.8% | [6] -8.35%

CC(=O)/C(N=Nc1ccc(S(=O)(=O)c2ccc(N=N/C(C(C)=O)=C(/C)O)cc2)cc1)=C(\C)O
inactive: [1] -27.2% | [2] -20.4% | [3] -9.8% | [4] 0.15% | [5] -20.6% | [6] -14.9%

COC(=O)CN(c1ccc(C#N)c2ccccc12)S(=O)(=O)c1ccccc1
inactive: [1] 32.4% | [2] -2.35% | [3] 3.7% | [4] -4.9% | [5] 4.25% | [6] 1.45%

COc1ccc(C(=O)/C=C/c2c[nH]c3ccccc23)c(O)c1
inactive: [1] 15.8% | [2] 9.85% | [3] 26.3% | [4] -43.2% | [5] 9.9% | [6] 22.4%

O=C(COc1ccc(Cl)cc1)Nc1ccccc1Br
inactive: [1] 11% | [2] 12.1% | [3] 7.35% | [4] 9% | [5] 33.7% | [6] -4.55%

Cc1cn(C2CC3[O][Sn]([c]4ccccc4)([c]4ccccc4)[O]CC3O2)c(=O)[nH]c1=O (configuration not stated)
inactive: [1] 8.65% | [2] 35.8% | [3] 16.6% | [4] 7.6% | [5] 13.2% | [6] 47%

CCCCCCCCCO
inactive: [1] 13.7% | [2] -4.8% | [3] 19.9% | [4] 11.3% | [5] 12.8% | [6] 19.3%

CC(C)(O)CC(O)(C(F)(F)F)C(F)(F)F
inactive: [1] 14.3% | [2] -0.95% | [3] -3.25% | [4] -20.3% | [5] 3.35% | [6] 1.9%

C(CCN1CN(CCCCN2CCOCC2)CN(CCCCN2CCOCC2)C1)CN1CCOCC1
inactive: [1] 12.8% | [2] 4.75% | [3] 10.4% | [4] -5.5% | [5] -1.75% | [6] 29.6%
